The nature of assay [1]: A CellTox Green Cytotoxicity Assay to monitor cytotoxicity in HEK293 cells - 8 hour (AID 1224884). Note: nearly all actives have a fitted effect of over 35% in size. An outline of the steps: (§1)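 Read-out: fluorescence of a cell-impermeant cyanine dye staining DNA of dead cells, proportional to cytotoxicity. HEK293, 600 cells/well with reagent, compound (23 nL DMSO) added after 5 h; reads at 0, 8, 16, 24, 32, 40 h.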
Assay [2] is described as follows: qHTS RealTime-Glo MT Cell Viability Assay in HepG2 cells - 16 hour (AID 1224885). Note: nearly all actives have a fitted effect of over 50% in size. A digest of the protocol:
(§2)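 Viability was tracked continuously by NanoLuc luminescence from prosubstrate reduced by living HepG2 cells, at successive time points over 40 h of compound exposure. Cells with reagent were preincubated 5 h at 37 °C before compound addition.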

Assay [3] can be described thus: qHTS RealTime-Glo MT Cell Viability Assay in HEK293 cells - 24 hour (AID 1224886). For activity change, negative = cytotoxicity: top concentration of the series differs between compounds. Note: nearly all actives have a fitted effect of over 50% in size. Note: potency is the fitted concentration of half-maximal effect. An outline of the steps: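 Viability tracked continuously by luminescence as live cells reduce a prosubstrate for NanoLuc; HEK293 cells preincubated 5 h, compound-treated at 37 C, and read at 0, 8, 16, 24, 32 and 40 h.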
(In qHTS, concentration-response curves come from the screen itself.)

Assay [4] in a line: qHTS RealTime-Glo MT Cell Viability Assay in HEK293 cells - 8 hour (AID 1224887). Note: top concentration of the series differs between compounds; nearly all actives have a fitted effect of over 50% in size. An outline of the steps: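 Luminescence readout at each listed time point; HEK293, 600 cells/well, RealTime-Glo MT reagent added with cells; compounds pinned (23 nL in DMSO) after 5 h at 37 C; continuous culture at 37 C.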
Assay [5] can be described thus: A CellTox Green Cytotoxicity Assay to monitor cytotoxicity in HEK293 cells - 16 hour (AID 1224888). Note: nearly all actives have a fitted effect of over 35% in size. A digest of the protocol: as §1
Assay [6] can be described thus: qHTS RealTime-Glo MT Cell Viability Assay in HepG2 cells - 0 hour (AID 1224889). Note: nearly all actives have a fitted effect of over 50% in size. A digest of the protocol:
as §2

Assay [7] in a line: A CellTox Green Cytotoxicity Assay to monitor cytotoxicity in HepG2 cells - 8 hour (AID 1224890). Note: nearly all actives have a fitted effect of over 45% in size. A digest of the protocol: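 HepG2, 600 cells/well premixed w/ CellTox Green; 5 h settle, 37 C/5% CO2; pintool cpd add (DMSO); 37 C, 40 h; fluorescence read at 0, 8, 16, 24, 32, 40 h.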
Assay [8] can be described thus: qHTS assay to identify small molecule antagonists of the estrogen receptor alpha (ER-alpha) signaling pathway using the BG1 cell line in the presence of 0.1 nM 17-beta-estradiol - cell viability counter screen (AID 1259241). Note: nearly all actives have a fitted effect of over 40% in size. An outline of the steps:
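The cell line endogenously expresses full-length ER-alpha and carries four EREs driving luciferase. Cells are cultured 5 days hormone-free, treated 22 hr with compounds and 0.1 nM estradiol, then viability is read by fluorescence.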

Assay [9] can be described thus: qHTS assay to identify small molecule antagonists of the androgen receptor (AR) signaling pathway using the MDA cell line in the presence of 0.5 nM R1881 - cell viability counter screen (AID 1259242). Note: nearly all actives have a fitted effect of over 45% in size. A digest of the protocol:
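Live-cell protease fluorescence, CellTiter-Fluor, 30 min at 37C. Cells: MDA-kb2, 3,000/well, preincubated 5 hr. Compounds plus 0.5 nM R1881 final, 16 hr, 37C, 0% CO2.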

Assay [10] concerns the target Androgen receptor (Homo sapiens) (UniProt P10275). As to the kind of experiment: qHTS assay to identify small molecule antagonists of the androgen receptor (AR) signaling pathway using the MDA cell line in the presence of 0.5 nM R1881 (AID 1259243). Note: nearly all actives have a fitted effect of over 50% in size. A digest of the protocol: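 MDA-kb2, MMTV-luc (AR/GR elements); 3,000 cells/well; cpd + 0.5 nM R1881 final; 16 hr 37C, 0% CO2; ONE-Glo 30 min RT; luminescence.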

A short description of assay [11]: qHTS assay to identify small molecule HDAC inhibitors (AID 1259364).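 Note: wild-type HCT-116 cells with endogenous class I/II HDAC activity; top concentration of the series differs between compounds; nearly all actives have a fitted effect of over 45% in size.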 An outline of the steps:
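HCT-116 (wild type), 1,500 cells/well, overnight; compound 2 hr 37C 5% CO2; HDAC-Glo I/II reagent 30 min RT; luminescence readout.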

A short description of assay [12]: qHTS assay to identify small molecule HDAC inhibitors - cell viability counter screen (AID 1259365). An outline of the steps: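 Viability readout: CellTiter-Glo luminescence. Wild-type HCT-116 cells, 2hr compound treatment following overnight attachment at 37 C.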
Assay [13] is described as follows: qHTS assay to identify small molecule agonists of the sonic hedgehog signaling (Shh) pathway - cell viability counter screen (AID 1259366). Note: nearly all actives have a fitted effect of over 50% in size. A digest of the protocol:
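Viability measured fluorometrically (CellTiter-Fluor, 1hr, 37C) in 3T3 Gli1-Luc reporter cells after 23hr compound exposure within a 24hr incubation at 37C/5% CO2.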

A short description of assay [14]: qHTS assay to identify small molecule antagonists of the sonic hedgehog signaling (Shh) pathway - cell viability counter screen (AID 1259367). Note: nearly all actives have a fitted effect of over 55% in size. An outline of the steps:
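Viability was read by CellTiter-Fluor fluorescence in the same wells, reagent added 23 hr into compound treatment and incubated 1 hr at 37C. The 3T3 Gli1-Luc reporter cells (2,000/well) received conditioned medium after compound and ran 24 hr.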

Assay [15] is described as follows: qHTS assay to identify small molecule agonists of the sonic hedgehog signaling (Shh) pathway (AID 1259368; calls by dose curve;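 note: NIH/3T3-derived 3T3Gli1-Luc cells carrying a stable Gli1-driven firefly luciferase reporter; series mostly up to about 92 µM; nearly all actives have a fitted effect of over 15% in size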). A digest of the protocol: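 Read-out: firefly luciferase luminescence from a Gli1 response element reporter stably integrated in NIH/3T3-derived 3T3Gli1-Luc cells, measured 30 min at room temperature after reagent addition. Compound exposure lasted 24 hr at 37 C, 5% CO2.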

The nature of assay [16]: qHTS assay to identify small molecule antagonists of the sonic hedgehog signaling (Shh) pathway (AID 1259369; calls by dose curve; note: nearly all actives have a fitted effect of over 45% in size). A digest of the protocol:
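Luminescence readout: firefly Luc under Gli1 response element in 3T3Gli1-Luc cells (NIH/3T3 clone). Antagonist mode, stimulation by conditioned medium; compound exposure 24hr at 37 C, 5% CO2.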

The target in assay [17] is Estrogen receptor beta (Homo sapiens) (UniProt Q92731). Kind of assay: qHTS assay to identify small molecule agonists of the estrogen receptor beta (ER-beta) signaling pathway (AID 1259377; active = well fitted activation curve with a large enough effect in the signal ratio in the repeat runs, not every such curve was filed as active; the % refers to the signal ratio). An outline of the steps: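 A UAS-controlled beta-lactamase reporter in ER-beta-UAS-bla HEK293T cells reports receptor activation. Compounds act for 16 hr at 37C in 2% charcoal-stripped serum, and a FRET substrate is read by fluorescence after 2 hours.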

Assay [18] has the same target. As to the kind of experiment: qHTS assay to identify small molecule antagonists of the estrogen receptor beta (ER-beta) signaling pathway (AID 1259378; active = well fitted inhibition curve with a large enough effect in the signal ratio in the repeat runs, not every such curve was filed as active; the % refers to the signal ratio). An outline of the steps:
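Antagonist mode: compounds added to beta-lactamase reporter HEK293T ER-beta-UAS cells stimulated with E2 (1nM final), 16 hr at 37C. LiveBLAzer B/G FRET substrate, 2 hours room temperature, fluorescence read-out.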

Assay [19] has as its target Estrogen receptor (Homo sapiens) (UniProt P03372). Kind of assay: qHTS assay to identify small molecule antagonists of the estrogen receptor alpha (ER-alpha) signaling pathway using the BG1 cell line in the presence of 0.1 nM 17-beta-estradiol (AID 1259244). Note: nearly all actives have a fitted effect of over 50% in size. An outline of the steps:
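Luminescence after ONE-Glo (30 min, room temperature) measured ERE-luciferase activity in VM7Luc4E2 cells treated 22 h with compound and 0.1 nM final 17beta-estradiol as stimulator.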

These results are taken from PubChem BioAssay (Tox21).

Molecules are shown by their SMILES. Unmarked numbers belong to inactive results. Records with an inconclusive call do not appear. Activity calls are given as the source filed them. Unless noted, calls come from the whole dose curve; as a rule, active = well fitted curve in the direction sought with a large enough effect in the repeat runs; inconclusive = weak or mixed curves; inactive = no such curve, though single readings can be large; an effect the other way counts as inactive or inconclusive.
% is set by controls: 0 for no effect and ±100 for the full control effect.

Androgen receptor (Homo sapiens), sequence (P10275 whole entry, looked up): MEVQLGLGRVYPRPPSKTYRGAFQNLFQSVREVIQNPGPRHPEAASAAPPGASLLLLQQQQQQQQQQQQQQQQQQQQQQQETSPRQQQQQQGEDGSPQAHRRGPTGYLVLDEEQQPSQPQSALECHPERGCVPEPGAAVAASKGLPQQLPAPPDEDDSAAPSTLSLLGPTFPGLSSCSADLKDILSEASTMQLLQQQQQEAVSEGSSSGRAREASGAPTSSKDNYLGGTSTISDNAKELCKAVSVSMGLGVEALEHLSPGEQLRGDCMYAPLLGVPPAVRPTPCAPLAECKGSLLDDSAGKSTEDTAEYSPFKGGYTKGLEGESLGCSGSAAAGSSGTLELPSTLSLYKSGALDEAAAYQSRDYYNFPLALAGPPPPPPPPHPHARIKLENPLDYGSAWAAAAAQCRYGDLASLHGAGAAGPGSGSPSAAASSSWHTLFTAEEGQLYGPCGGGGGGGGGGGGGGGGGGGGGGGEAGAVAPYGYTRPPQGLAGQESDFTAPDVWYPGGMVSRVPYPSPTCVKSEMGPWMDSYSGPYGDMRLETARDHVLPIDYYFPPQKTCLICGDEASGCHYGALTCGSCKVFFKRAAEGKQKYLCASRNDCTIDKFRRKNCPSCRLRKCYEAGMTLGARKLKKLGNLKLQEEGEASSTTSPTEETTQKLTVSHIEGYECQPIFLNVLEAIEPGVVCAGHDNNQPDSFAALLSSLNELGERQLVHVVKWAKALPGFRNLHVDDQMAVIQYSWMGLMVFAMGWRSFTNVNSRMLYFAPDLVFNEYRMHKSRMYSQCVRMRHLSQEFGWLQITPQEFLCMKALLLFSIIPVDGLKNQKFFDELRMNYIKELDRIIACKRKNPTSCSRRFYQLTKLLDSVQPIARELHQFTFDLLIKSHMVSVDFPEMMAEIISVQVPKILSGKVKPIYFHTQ
Estrogen receptor beta (Homo sapiens), sequence (Q92731 whole entry, looked up): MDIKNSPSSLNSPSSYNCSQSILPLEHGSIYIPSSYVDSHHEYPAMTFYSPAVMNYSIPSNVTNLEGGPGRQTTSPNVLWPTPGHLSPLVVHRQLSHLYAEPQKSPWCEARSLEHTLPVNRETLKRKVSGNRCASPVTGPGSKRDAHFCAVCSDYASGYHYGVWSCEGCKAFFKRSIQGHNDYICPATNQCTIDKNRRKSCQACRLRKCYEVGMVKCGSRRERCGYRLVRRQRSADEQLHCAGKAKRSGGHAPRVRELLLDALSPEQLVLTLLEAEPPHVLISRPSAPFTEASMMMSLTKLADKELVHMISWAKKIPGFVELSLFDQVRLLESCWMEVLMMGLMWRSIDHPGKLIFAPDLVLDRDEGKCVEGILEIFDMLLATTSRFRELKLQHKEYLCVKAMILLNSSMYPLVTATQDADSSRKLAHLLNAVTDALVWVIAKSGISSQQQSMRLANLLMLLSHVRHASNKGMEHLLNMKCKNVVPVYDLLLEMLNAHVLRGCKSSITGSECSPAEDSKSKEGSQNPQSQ
Estrogen receptor (Homo sapiens), sequence (P03372 whole entry, looked up): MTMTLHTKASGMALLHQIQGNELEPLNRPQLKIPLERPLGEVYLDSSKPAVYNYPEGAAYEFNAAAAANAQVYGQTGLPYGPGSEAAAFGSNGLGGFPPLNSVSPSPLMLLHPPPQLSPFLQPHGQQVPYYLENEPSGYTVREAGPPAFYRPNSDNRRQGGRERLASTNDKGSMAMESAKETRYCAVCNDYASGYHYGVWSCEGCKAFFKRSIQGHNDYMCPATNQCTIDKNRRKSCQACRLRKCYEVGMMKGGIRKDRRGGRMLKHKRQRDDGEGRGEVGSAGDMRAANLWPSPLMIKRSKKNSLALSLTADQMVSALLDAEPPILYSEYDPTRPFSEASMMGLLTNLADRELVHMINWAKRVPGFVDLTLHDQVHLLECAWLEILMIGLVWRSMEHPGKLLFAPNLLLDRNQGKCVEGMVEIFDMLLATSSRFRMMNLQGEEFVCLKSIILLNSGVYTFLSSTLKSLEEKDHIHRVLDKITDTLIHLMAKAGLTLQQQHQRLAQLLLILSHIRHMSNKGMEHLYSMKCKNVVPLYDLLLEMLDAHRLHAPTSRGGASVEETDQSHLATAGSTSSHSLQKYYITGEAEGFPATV

On to `NC(=O)C1CO1` (stereo unspecified), for which the Potency entry in assay [1], in assay [2], in assay [3], in [4], in assay [5] and in [6] was “inactive” throughout. In addition, the Potency result in assay [7], in assay [8], in assay [9], in [10], in assay [11] and in assay [12] was “inactive” each time. Besides, the Potency result in [13], in assay [14], in assay [15], in assay [16] and in [18] was “inactive” throughout. In addition, the compound was classed as inactive in assay [17].
With `C/C(=C\c1ccc(C(=O)O)cc1)c1ccc2c(c1)C(C)(C)CCC2(C)C`, the Potency result in assay [1], in assay [2], in [3], in assay [4], in assay [5] and in [6] was “inactive” throughout. The Potency result in [7], in assay [8], in [9], in assay [11], in assay [12] and in assay [13] was “inactive” in each case. Also, the Potency result in assay [14], in assay [15] and in [16] was “inactive” in each case. In [17], the compound was called inactive.
`[Cl][Sc]([Cl])[Cl]`: the Potency result in [1], in assay [2], in assay [3], in [4], in [5] and in assay [6] was “inactive” each time. In addition, the Potency entry in assay [7], in assay [8], in assay [9], in assay [10], in assay [11] and in assay [12] was “inactive” throughout. The Potency entry in assay [14], in assay [15] and in assay [16] was “inactive” each time.
As for `CCCCNc1ccc(NCCCC)c2c1C(=O)c1ccccc1C2=O`, the results for the cytotoxicity increase in assay [1] and in [7] were 1.22% [at 15.8 µM] and -2.69% [at 15.8 µM], respectively. The activity change, negative = cytotoxic in [2] was 0.554% [at 15.8 µM]. Further, the activity change, negative = cytotoxicity in [3] is -0.0547% [at 15.8 µM]; in assay [4], 3.79% [at 15.8 µM]; in assay [6], 1.94% [at 15.8 µM]; in [8] it was -14.1% [at 19 µM]. In addition, the activity change in [5] was 0.839% [at 15.8 µM, hits give high values]; in assay [15], -0.26% [at 18.9 µM, hits give high values]. In addition, the viability change, negative = cytotoxic was -9.45% [at 19 µM] in [9], -17.5% [at 19 µM] in assay [13] and -12.9% [at 19 µM] in assay [14]. The activity, negative = inhibition in assay [10] is -3.08% [at 19 µM]; in assay [18], 17.4% [at 19 µM]. Besides, the activity change, negative = inhibition in assay [19] was 2.76% [at 19 µM]; in [16], -20.1% [at 19 µM]. In addition, the activation in assay [17] was -2.22% [at 19 µM].
Consider `Cc1c[nH]c(=O)[nH]c1=O`, for which the Potency entry in assay [1], in [2], in [3], in assay [4], in [5] and in [6] was “inactive” throughout. Also, the Potency entry in assay [7], in assay [8], in [9], in assay [10], in assay [11] and in [12] was “inactive” throughout. For the same compound, the Potency entry in [13], in assay [14], in assay [15], in assay [16] and in assay [18] was “inactive” throughout.
In the case of `CCc1cccc(C)c1N(C(=O)C(=O)O)C(C)COC` (stereo unspecified), the Potency result in [1], in [2], in assay [3], in [4], in assay [5] and in [6] was “inactive” each time. Besides, the Potency entry in assay [7], in assay [8], in [9], in [10], in assay [19] and in assay [11] was “inactive” throughout. In addition, the Potency entry in assay [12], in assay [13], in assay [14], in assay [15] and in [16] was “inactive” throughout.
Consider `C[C@H]1O[C@@H](O[C@H]2CC[C@@]3(C)[C@H](CC[C@@H]4[C@@H]3C[C@@H](O)[C@]3(C)[C@@H](C5=CC(=O)OC5)CC[C@]43O)C2)C[C@H](O)[C@@H]1O[C@H]1C[C@H](O)[C@H](O[C@H]2C[C@H](O)[C@H](O[C@@H]3O[C@H](CO)[C@@H](O)[C@H](O)[C@H]3O)[C@@H](C)O2)[C@@H](C)O1`, for which the Potency result in assay [1], in assay [2], in [4], in assay [5], in assay [6] and in assay [7] was “inactive” in each case. Also, the Potency entry in [8], in assay [9], in assay [10], in [11], in [12] and in [13] was “inactive” each time. Moreover, the Potency entry in [14], in [15] and in assay [16] was “inactive” throughout. In addition, the Potency in [3] is 268 nM (active).
